This is a sample that favours compounds with a hit; in the whole collection about 3.9% have one here.
Autofluor counter: flagged as autofluorescent in microsphere protease counterscreen; 3.1% of 360,000 active; compound autofluorescence counterscreen, microsphere flow cytometry; stronger effect = higher value; fluorescence intensity (test concentration not listed); AID 624483; in the data active = fluorescence intensity above about 16000; inconclusive = no clear call, values can overlap the other calls
Anthrax LF prot: blocks Bacillus anthracis lethal factor protease. AID 588501. 0.12% of 360,000 active. multiplex microsphere protease cleavage assay, LF. inhibition, % at 10 µM. P15917
Target sequence (P15917 whole entry, looked up): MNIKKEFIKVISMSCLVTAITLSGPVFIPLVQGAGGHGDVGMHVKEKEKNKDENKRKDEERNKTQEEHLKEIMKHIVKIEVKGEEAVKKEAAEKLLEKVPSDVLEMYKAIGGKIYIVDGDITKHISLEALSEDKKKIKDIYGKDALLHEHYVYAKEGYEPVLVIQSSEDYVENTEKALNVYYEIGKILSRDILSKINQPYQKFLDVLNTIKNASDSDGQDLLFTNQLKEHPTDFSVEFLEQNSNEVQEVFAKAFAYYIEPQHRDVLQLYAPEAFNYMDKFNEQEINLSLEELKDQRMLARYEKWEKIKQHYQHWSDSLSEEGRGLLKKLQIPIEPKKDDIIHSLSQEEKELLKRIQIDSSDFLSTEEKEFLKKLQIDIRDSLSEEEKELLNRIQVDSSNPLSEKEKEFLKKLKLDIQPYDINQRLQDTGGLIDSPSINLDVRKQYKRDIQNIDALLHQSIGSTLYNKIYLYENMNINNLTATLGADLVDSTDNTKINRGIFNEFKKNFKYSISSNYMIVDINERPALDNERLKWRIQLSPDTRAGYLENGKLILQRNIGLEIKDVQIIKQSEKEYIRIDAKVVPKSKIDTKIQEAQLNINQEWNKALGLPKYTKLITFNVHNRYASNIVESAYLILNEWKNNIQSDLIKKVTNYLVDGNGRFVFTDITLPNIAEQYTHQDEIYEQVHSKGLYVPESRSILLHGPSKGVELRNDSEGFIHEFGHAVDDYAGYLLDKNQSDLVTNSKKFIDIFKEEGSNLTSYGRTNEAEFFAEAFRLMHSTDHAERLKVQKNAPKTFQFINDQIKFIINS
MazEF act: MazEF (E. coli) toxin RNase activation; 0.32% of 350,000 active; AID 504720; activation, % at 20 µM; FAM/BHQ RNA-DNA oligo cleavage fluorescence, 5 h; in the data active = activation above about 50%
Vc quorum ag: inducers of Vibrio cholerae quorum light production without autoinducers; V. cholerae BH1578 lux reporter, luminescence, 6 h; activation, % at 18.7 µM; 0.16% of 350,000 active; in the data active = activation mostly above about 9.7%, no sharp cut-off; inconclusive = no clear call, values can overlap the other calls; inactive = mostly below about 3.7%
BoNT-A LC inh2: blocks Botulinum neurotoxin A light chain protease | 0.17% of 360,000 active | multiplex microsphere protease substrate cleavage, flow cytometry | AID 588499 | inhibition, % at 10 µM
BoNT F protease: BoNT F light chain protease inhibition; inhibition, % at 10 µM; AID 588497; 0.22% of 360,000 active; Multiplex microsphere protease cleavage assay, flow cytometry; in the data active = inhibition above about 35%, passing the limit was not always enough; inconclusive = no clear call, values can overlap the other calls
BoNTA LC inh 1: blocks botulinum neurotoxin A light chain protease. shares compounds with BoNT F protease. 3% of 720 active. multiplex microsphere protease assay, flow cytometry. inhibition, % at 10 µM. AID 602139; in the data active = inhibition above about 32%
BoNT-F LC CP1: inhibitors of Botulinum neurotoxin F light chain protease; shares compounds with BoNT F protease; multiplex microsphere protease cleavage assay, flow cytometry; inhibition, % at 10 µM; 720 tested, under 10 active; AID 602140; call rule not given here
LF protease CP1: blocks anthrax lethal factor protease. shares compounds with BoNT F protease. 720 tested, under 10 active. inhibition, % at 10 µM. multiplex microsphere protease cleavage assay, LF. AID 602142; call rule not given here
Numbers stand for hits; – = inactive; ? = inconclusive; · = no result given. Cut-off read from the data, not from the text of the source, unless noted: active = inhibition above about 30%; inconclusive = no clear call, values can overlap the other calls; inactive = below that.

SMILES	Autofluor counter	Anthrax LF prot	MazEF act	Vc quorum ag	BoNT-A LC inh2	BoNT F protease	BoNTA LC inh 1	BoNT-F LC CP1	LF protease CP1
COc1cc(SC)ccc1C(=O)NCCN1CCOCC1	–	37	–	–	–	?	–	–	–
Cc1ccc(S(=O)(=O)N2CC(C)N(C(=O)N3CCOCC3)C2)cc1 (centres undefined)	–	–	–	–	–	–	·	·	·
O=C(Nc1ccc(S(=O)(=O)Nc2ccccn2)cc1)c1cccc(Cl)c1	–	–	–	–	–	36.4	–	–	–
Cc1cc(C)c2[nH]c(=O)c(CN(Cc3cccs3)C(=S)NCc3ccco3)cc2c1	–	–	–	–	–	–	·	·	·
Cc1cccc(-n2cccc2)c1C#N	–	–	–	–	–	–	·	·	·
COC(=O)C1Cc2ccccc2CN1S(=O)(=O)c1ccc(C)cc1 (centres undefined)	–	–	–	–	–	35.7	–	–	–
O=C(Nc1ccccc1)c1ccc(S(=O)(=O)Nc2cccc(O)c2)cc1	–	–	–	–	–	–	–	–	–
Cc1cccc(-n2nc(C)cc2N)c1	–	–	–	–	–	–	·	·	·
CCOC(=O)c1ccc(NC(=O)COc2ccc(S(=O)(=O)NC(C)CC)cc2)cc1 (centres undefined)	–	–	–	–	–	–	·	·	·
CCOC(=O)N1CCN(C(=O)/C(=C/c2ccc(OC)c(OC)c2)NC(=O)c2ccccc2)CC1	–	–	–	–	–	–	·	·	·
O=C(N/N=C/c1ccccn1)c1ccc(Cl)c(Cl)c1	–	–	·	–	–	–	·	·	·
O=C(NCc1cccc(Cl)c1)N1CCN(S(=O)(=O)c2ccccc2F)CC1	–	–	–	–	–	69	–	–	–
Cc1c(NC(=O)c2ccccc2N(C)S(=O)(=O)c2ccccc2)c(=O)n(-c2ccccc2)n1C	–	–	–	–	44	48	–	–	–
COc1ccc(NC(=O)CCc2nc3ccccc3[nH]2)cc1	–	–	–	–	–	–	·	·	·
CCNc1nc(NCC)n2c(SCC(=O)Nc3ccc(C)c(C)c3)nnc2n1	?	–	–	–	–	36.8	–	–	–
Cc1ccccc1NS(=O)(=O)c1cccc(C(=O)Nc2cccc(C(=O)O)c2)c1	–	–	–	–	–	?	–	–	–
CN(C)/C=C(\C#N)C(=O)N/N=C(\CC(=O)C(F)(F)F)c1ccco1	–	–	–	–	–	–	·	·	·
CC(=O)Nc1ccc(NC(=O)C2C3C=CC(C3)C2C(=O)O)cc1 (centres undefined)	–	–	–	–	–	–	·	·	·
Cc1nn(CC(=O)N(C)C)c(C)c1S(=O)(=O)N1CCOCC1	–	–	–	–	–	–	·	·	·
COc1ccccc1CN1CCSCC1	–	–	–	–	–	71	–	–	–
CN1C[C@@H]2[C@@H]3C(=O)N(Cc4ccccc4)C(=O)[C@@H]3[C@](C)(C1=O)N2C(=O)c1ccc(Br)cc1	–	–	–	–	–	–	·	·	·
C=CCn1c(SCC(=O)Nc2nc(C)cs2)nnc1C(CO)NC(=O)c1ccccc1 (centres undefined)	–	–	–	–	–	–	–	–	–
O=C(NCCC1CCCC1)c1cccs1	–	31.2	–	–	?	?	–	–	–
CCN(CC)c1ccc(C=C2C(=O)OC(c3ccccc3)OC2=O)cc1 (centres undefined)	–	–	–	–	–	–	·	·	·
N#Cc1ccc(S(=O)(=O)NC2CCCCNC2=O)cc1 (centres undefined)	–	–	–	–	–	42.0	–	–	–
COc1ccc(NS(=O)(=O)c2cccc(C(=O)Nc3cccc(C(=O)O)c3)c2)cc1	–	–	–	–	–	?	–	–	–
O=C(CN1CCOCC1)Nc1ccc(Cl)cn1	?	32	–	–	–	–	–	–	–
Cc1cc2ccccc2n1CCNC(=O)c1ccccc1	–	?	–	–	?	?	–	–	–
COc1ccc(CCNC(=O)CCCc2ccccc2)cc1OC	–	–	–	–	–	34.7	–	–	–
Cc1cc(C)n2nc(C(=O)Nc3c(C)nn(Cc4ccc(F)cc4)c3C)cc2n1	–	–	–	–	–	–	–	–	–
